AmpC inh no detg = inhibitors of E. coli AmpC beta-lactamase without detergent | P00811 | AmpC nitrocefin hydrolysis, absorbance 480 nm, 0.0001% Triton | Potency, µM (highest dose often 57.1 µM), for inactives: top-dose activity change, negative = inhibition, hits mostly inhibitors | 330,000 tested, 0.52% active;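 note: plate controls were no compound for no effect and no enzyme for full effect; nearly all actives have a fitted effect of over 20% in size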
Target sequence (P00811 whole entry, looked up): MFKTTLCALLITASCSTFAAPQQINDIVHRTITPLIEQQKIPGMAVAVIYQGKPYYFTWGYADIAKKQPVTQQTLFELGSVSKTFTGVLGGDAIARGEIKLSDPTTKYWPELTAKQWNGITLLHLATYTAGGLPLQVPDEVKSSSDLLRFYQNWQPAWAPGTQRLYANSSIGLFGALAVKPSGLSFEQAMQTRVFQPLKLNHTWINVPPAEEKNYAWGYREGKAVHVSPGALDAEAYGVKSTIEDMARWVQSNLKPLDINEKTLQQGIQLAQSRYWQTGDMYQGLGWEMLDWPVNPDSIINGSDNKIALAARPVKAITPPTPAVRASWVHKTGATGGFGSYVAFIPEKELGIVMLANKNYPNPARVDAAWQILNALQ
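20 mM phosphate pH 7.0 + 0.01% (detergent screen) or 0.0001% Triton X-100; 5.3 nM AmpC reagent; cpd preinc 15 min RT; nitrocefin (800 uM stock) to start; A480 q20 s × 4 min; Activity was normalised to no-enzyme and no-compound control wells.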
HCV inhibitor = inhibitors of hepatitis C virus infection; Potency, µM (series often up to 41.8 µM), without a hit: at the top dose activity change, negative = inhibition, hits mostly inhibitors; 340,000 tested, 3.4% active; Huh7.5.1 HCVcc-Cre infection, luciferase reporter, 44 h
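Compounds are dispensed onto cells plated 4 h earlier at 1,000 per well, with HCVcc-Cre virus (about 0.5 moi) added next. Following 44 h of culture, luminescent signal is measured for 15 sec after 15 min with substrate at room temperature.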
AmpC detergent = AmpC beta-lactamase inhibition with detergent present. P00811. AmpC hydrolysis of nitrocefin, absorbance 480 nm, 0.01% Triton. Potency, µM (titrated, usually from 114 µM), for the others: at the highest dose activity change, negative = inhibition, actives largely listed as inhibitors. 370,000 tested, 0.041% active;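 note: 0% = no-compound wells and -100% = no-enzyme wells; nearly all actives have a fitted effect of over 25% in size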
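20 mM phosphate pH 7.0 + 0.01% (detergent screen) or 0.0001% Triton X-100; 5.3 nM AmpC reagent; cpd preinc 15 min RT; nitrocefin (800 uM stock) to start; A480 q20 s × 4 min; Activity was normalised to no-enzyme and no-compound control wells.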
AMA1-RON2 inh = inhibitors of Plasmodium falciparum AMA1-RON2 interaction; AlphaScreen AMA1-biotinylated RON2 peptide binding; Potency, µM (series often up to 58.2 µM), inactives show top-dose activity change, negative = inhibition, actives largely listed as inhibitors; 360,000 tested, 0.2% active; AID 720542;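 note: 0% = vehicle wells and -100% = peptide control; nearly all actives have a fitted effect of over 45% in size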
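AMA1 (3D7) with his tag at 25 nM final met compounds first, then biotinylated RON2 peptide at 25 nM; detection used donor plus acceptor beads, 10 µg/mL apiece, read by AlphaScreen after 30 min at room temperature.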
Pf growth 48h = inhibits P. falciparum growth in the first generation, 48 h | AID 504832 | P. falciparum luciferase growth in erythrocytes, 48 h | 310,000 tested, 5.9% active | Potency, µM (titrated, usually from 28.7 µM), inactives show top-dose activity change, negative = inhibition, hits mostly inhibitors
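Parasite viability was followed by luminescence of a genomically integrated firefly luciferase. Cultures held 0.1% parasitemia at 2% hematocrit (final), incubated under 5% CO2 at 37 C.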
Pf growth 96h = P. falciparum growth inhibition at 96 hours; 320,000 tested, 6.9% active; Potency, µM (titrated, usually from 28.7 µM), without a hit: at the top dose activity change, negative = inhibition, actives largely listed as inhibitors; P. falciparum luciferase reporter growth, 96 h; AID 504834
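Erythrocytes infected with luciferase-expressing P. falciparum were dispensed at 2% hematocrit and 0.05% parasitemia (final), then incubated with compounds 96 hours at 37 C in 5% CO2. Luminescence after detection reagent addition reported growth.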
Active calls of the source: *; ? = inconclusive; nt = not tested or not shown; [ ] = another dose, or the depositor's remark. Sampled rows, rich in hits. Any-hit rate of the full collection: about 11%. Calls come from the whole dose curve; as a rule, active = well fitted curve in the direction sought with a large enough effect; inconclusive = small, poorly fitted or top-dose-only effect, or another doubt; inactive = no such curve, though single readings can be large; an effect the other way counts as inactive or inconclusive. Unless noted, % is set by controls: 0 for no effect and ±100 for the full control effect; potency is the fitted concentration of half-maximal effect.

SMILES	AmpC inh no detg	HCV inhibitor	AmpC detergent	AMA1-RON2 inh	Pf growth 48h	Pf growth 96h
C=CCn1c(NC(=O)c2ccccc2)nc2ccccc21	-28%	?	3%	89%	?	12µM*
Cc1ccc(OCC(=O)Nc2c(Cl)ccc3nsnc23)cc1C	nt	nt	-2%	nt	nt	nt
CC[n+]1c(/C=C/c2cc([N+](=O)[O-])ccc2O)ccc2ccccc21	2%	?	-13%	-17%	?	95%
COc1ccc(CC(=O)Nc2ccc(F)c(S(=O)(=O)N3CCOCC3)c2)cc1	nt	13%	nt	0%	nt	nt
Cc1ccc(-c2csc(NC(=O)C[n+]3cc(-c4ccccc4)n4c3CCC4)n2)cc1	124%	2µM*	-4%	4%	?	?
Cc1cccc(CNC(=O)C2CCN(c3nnc(-n4c(C)ccc4C)s3)CC2)c1	nt	nt	4%	nt	nt	nt
Cc1nc2ncnn2c(C)c1CCC(=O)NCc1ccccc1Cl	nt	nt	2%	nt	nt	nt
O=C(c1ccccc1)N1CCC2(CC1)OCCO2	-9%	11%	-4%	-27%	31%	32%
CCc1cccc(NC(=O)Cn2c(C(=O)OC)cc3occc32)c1	nt	nt	-7%	nt	nt	nt
CCCN(CCC)C(=O)c1cc(S(=O)(=O)N2CCCCC2)c[nH]1	-7%	4.5µM*	-2%	14%	-1%	?
O=C(CCn1cnc2ccccc2c1=O)NCc1ccccc1	nt	nt	2%	nt	nt	nt
COc1ccc(CNC(=O)c2ccc(CS(=O)Cc3ccccc3Cl)o2)cc1 (stereo not drawn)	nt	nt	22%	nt	nt	nt
CCCCNC(=O)C(c1ccc(-c2ccccc2)cc1)N(CCN1CCOCC1)C(=O)CCCCCN1C(=O)NC(c2ccc([N+](=O)[O-])cc2)C(C(=O)OCc2ccccc2)=C1C (stereo not drawn)	48%	3%[8.37 µM]	?	nt	1.3µM*	3.3µM*
C=C[C@@H]1c2c(F)cccc2N(S(=O)(=O)c2ccc(C)cc2)[C@H](c2ccc(C(=O)OC)cc2)C1(C#N)C#N	-55%	-14%	2%	-8%	4.1µM*	12µM*
Cc1[nH][nH]c(=O)c1C(c1c(C)[nH][nH]c1=O)c1cn(C)c2ccccc12	1%	4%	0%	-9%	10µM*	15%
COc1ccccc1NC(=O)CSCc1nc2ccccc2[nH]1	-28%	-2%	?	-5%	?	12µM*
Cc1cccc(Cn2c(SCc3ccc(C(=O)NCCc4ccccc4)cc3)nc3ccncc32)c1	nt	nt	-2%	nt	nt	nt
Cc1cccn2c(=O)c3cc(S(=O)(=O)c4ccc(F)cc4)c(=N)n(Cc4ccco4)c3nc12	-23%	2.8µM*	0%	-27%	10µM*	15µM*
COc1cccc(CNCc2ccccc2Br)c1OC	-7%	?	?	4%	3%	9.3µM*
CC(=O)Nc1nc2c(ccc3ccccc32)s1	-18%	?	?	-2%	47%	10µM*
COc1cc(NS(=O)(=O)c2cc(Br)cc3c2N(C(C)=O)C(C)C3)cc(OC)c1 (stereo not drawn)	nt	nt	-9%	nt	nt	nt
CCOc1cc(/C=C2/C(=O)ON=C2C)ccc1O	-9%	7%	-2%	-19%	12%[0.00184 µM]	0.093µM*
CCOC(=O)c1cnc2c(OC)cccc2c1N1CC(C)CC(C)C1 (stereo not drawn)	228%	13µM*	-3%	21%	0%	?
COC(=O)c1cccc(C23CC4(C2)[C@H](CN(Cc2ccc(C(F)(F)F)cc2)[C@@H]4c2ccccc2)C3c2ccc(Cl)nc2)c1 (stereo partly drawn)	-15%	21%	0%	1%	?	?
O=C(c1cccs1)c1no[n+]([O-])c1C(=O)c1cccs1	-15%	10µM*	0%	-4%	47%	-3%[5.75 µM]

Compound activity from PubChem BioAssay.
